# Assay outcomes deposited in PubChem BioAssay by National Center for Advancing Translational Sciences (NCATS).
# TDP1 block – blocks human tyrosyl-DNA phosphodiesterase 1 | recombinant TDP1, AlphaScreen DNA substrate cleavage | Potency, µM (top dose mostly 130 µM), inactives show at the highest dose activity change, negative = inhibition, most hits filed as inhibitors | 350,000 tested, 0.28% active; also: % is scaled to controls: 0 for no effect and ±100 for the full control effect; nearly all actives have a fitted effect of over 40% in size
# Target sequence (Q9NUW8 whole entry, looked up): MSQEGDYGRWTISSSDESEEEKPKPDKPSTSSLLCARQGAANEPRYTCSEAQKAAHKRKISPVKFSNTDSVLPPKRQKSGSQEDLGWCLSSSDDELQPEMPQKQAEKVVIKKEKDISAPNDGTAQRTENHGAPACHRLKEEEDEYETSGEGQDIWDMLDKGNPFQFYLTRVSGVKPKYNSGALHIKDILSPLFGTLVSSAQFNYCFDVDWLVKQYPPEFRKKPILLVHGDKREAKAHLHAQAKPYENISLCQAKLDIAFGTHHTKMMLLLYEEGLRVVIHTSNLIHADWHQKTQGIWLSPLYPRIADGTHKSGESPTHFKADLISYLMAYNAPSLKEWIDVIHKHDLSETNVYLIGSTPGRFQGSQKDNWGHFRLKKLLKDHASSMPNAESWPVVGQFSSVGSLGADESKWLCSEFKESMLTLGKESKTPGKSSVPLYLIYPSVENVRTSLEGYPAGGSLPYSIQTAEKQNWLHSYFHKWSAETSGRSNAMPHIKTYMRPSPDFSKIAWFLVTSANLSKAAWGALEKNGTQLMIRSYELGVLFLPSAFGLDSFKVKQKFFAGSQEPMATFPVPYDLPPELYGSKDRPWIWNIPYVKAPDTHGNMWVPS
#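 Enzyme-compound mixtures sat 15 min at room temperature, followed by a 5 min reaction with 15 nM final substrate and 10 min with AlphaScreen beads. Recombinant human Tdp1 was used at 1 nM final.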
# G9a block – inhibitors of human histone lysine methyltransferase G9a; Q96KQ7; G9a H3K9 monomethylation, AlphaScreen, 2 h; Potency, µM (doses to about 102 µM), for inactives: at the highest dose activity, negative = inhibition, actives largely listed as inhibitors; 350,000 tested, 8.8% active; AID 504332; also: % is scaled to controls: 0 for no effect and ±100 for the full control effect; nearly all actives have a fitted effect of over 75% in size
#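 Quantitative HTS format: methyltransferase activity on a biotin-tagged H3K9 peptide is measured by AlphaScreen, using a rabbit anti-monomethyl-H3K9 antibody with streptavidin donor and anti-IgG acceptor beads. Final levels are 20 nM enzyme, 500 nM peptide, 20 uM SAM; 2 h RT.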
# Sfp PPTase inh – inhibitors of Bacillus subtilis Sfp phosphopantetheinyl transferase. AID 1490. 310,000 tested, 3.5% active. Biochemical Sfp PPTase activity, qHTS. Potency, µM, for the others: largest response in the series, negative = inhibition, actives largely listed as inhibitors. Q9F4F7;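 also: the enzyme is Sfp with the accession as filed and its product quenches rhodamine fluorescence; 0% = enzyme reaction without inhibitor and -100% = no enzyme wells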
#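 Compounds were incubated with enzyme (final 15 nM) for 15 min at room temperature before substrate addition started the reaction. Fluorescence at 525 nm excitation, 598 nm emission was recorded immediately and after 30 minutes.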
# JMJD2A Tudor inh – JMJD2A Tudor domain (human) inhibition; AlphaScreen JMJD2A-Tudor / H3K4me3 peptide binding; Potency, µM (titrated, usually from 114 µM), for inactives: top-dose activity change, negative = inhibition, hits mostly inhibitors; 390,000 tested, 4.4% active; also: % is scaled to controls: 0 for no effect and ±100 for the full control effect; nearly all actives have a fitted effect of over 50% in size
# BAZ2B block – blocks human BAZ2B; Q9UIF8; AlphaScreen BAZ2B-H3K14Ac peptide displacement; Potency, µM (doses to about 114 µM), for inactives: at the top dose activity change, negative = inhibition, most hits filed as inhibitors; 360,000 tested, 4.4% active; also: % is scaled to controls: 0 for no effect and ±100 for the full control effect; nearly all actives have a fitted effect of over 60% in size
#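 AlphaScreen displacement of biotin-H3(5-23)K14Ac peptide (50 nM final) from BAZ2B (50 nM final) in PBS pH 7.4, 0.01% Tween-20; complex preformed 30 min RT, then compounds (top 110 uM) 30 min RT, beads 20 min dark.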
# HP1b chromo inh – HP1-beta chromodomain-methylated histone interaction inhibition | P83916 | Potency, µM (doses to about 114 µM), inactives show at the highest dose activity change, negative = inhibition, hits mostly inhibitors | AlphaScreen HP1-beta / biotin-H3K9me3 peptide binding | 390,000 tested, 0.56% active; also: nearly all actives have a fitted effect of over 70% in size
#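 HP1-beta protein (50 nM final) preincubated 30 min at room temperature with biotinylated H3(1-18)K9me3 peptide (50 nM) in PBS pH 7.4, 0.01% Tween-20, then compound added for 30 min. AlphaScreen streptavidin donor/nickel chelate acceptor beads (10 ug/mL final), 30 min dark, luminescence read.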
# Starred values were filed as active, the others as inactive; ? = inconclusive; · = no result shown; ! = not active in a repeat; [ ] = remark or other dose. Most compounds without a hit are left out; they make up all but 12% or so of the library. Calls follow the shape of the dose curve; as a rule, active = well fitted curve in the direction sought with a large enough effect; inconclusive = small, poorly fitted or top-dose-only effect, or another doubt; inactive = no such curve, though single readings can be large; an effect the other way counts as inactive or inconclusive. Potency is read from the fitted curve at half-maximal effect.
SMILES,TDP1 block,G9a block,Sfp PPTase inh,JMJD2A Tudor inh,BAZ2B block,HP1b chromo inh
O=C(Nc1cccc2cccnc12)OC(Cl)(Cl)Cl,-4%,·,·,-24%,·,30%
COC(=O)CCC(=O)OC1(C)C(=O)C=C2C=C(c3ccc(C#N)cc3)OC=C2C1=O (stereo not drawn),7%,·,10%,·,·,·
Cn1cc(Br)c(C(=O)Nc2sc3c(c2C#N)CCC3)n1,-5%,35µM*,-21%,-24%,0%,-16%
Oc1cc2cc(CCN3CCN(c4nsc5ccccc45)CC3)c(Cl)cc2[nH]1,·,?,-8%,·,·,·
O=C1c2ccccc2C(=O)N1OS(=O)(=O)c1ccc(F)cc1,-14%,2.2µM*,8.9µM*,9%,-32%,41%
COc1ccc(C(=O)N/N=C/c2ccc(OC)c(CN3CCc4cc(OC)c(OC)cc4C3C)c2)cc1 (stereo not drawn),6%,-25%,100µM*,-21%,-18%,9%
CCOc1ccc(S(=O)(=O)Nc2cccc(-c3ccc(N4CCCC4)nn3)c2)cc1,-1%,?,·,-23%,-7%,?
CCN(C[C@H]1N[C@@](C)(C(=O)OC)[C@H]2C(=O)N(C)C(=O)[C@@H]12)S(=O)(=O)c1ccc(C)cc1,2%,·,·,-30%,·,41%
CC(C)C(NC(=O)c1ccco1)C(=O)NC1CCCCCC1 (stereo not drawn),0%,79µM*,1%,-10%,-2%,38%
O=C(CSc1nc2cc(Cl)ccc2s1)N1CCN(C(=O)c2ccco2)CC1,8%,45µM*,-25%,-20%,-9%,20%
Cc1cc2c(cc1S(=O)(=O)NCc1ccc(F)cc1)OCC(=O)N2,8%,-42%[59 µM],·,-23%,-27%,20%
CCOc1ccc(NC(=O)Cc2ccc(S(=O)(=O)N3CCCCC3)cc2)cc1OCC,1%,·,·,-24%,·,10%
CCCn1c(N)c(C(=O)CSc2nc(C)cs2)c(=O)[nH]c1=O,2%,3%[59 µM],18%,-10%,1%,10%
Cc1cc2c(NC(=O)Nc3ccccc3)cccc2nn1,-7%,?,45µM*,-2%,8%,27%
CCOC(=O)C(=O)Nc1nc(-c2ccc3c(c2)CCN3C(=O)C2CC2)c(C)s1,16%,50µM*,-9%,-19%,?,14%
CNC(=S)N(CCc1c(C)[nH]c2ccc(OC)cc12)Cc1cc(OC)c(OC)c(OC)c1,8%,50µM*,-9%,?,45µM*,3%
O=C(N/N=C/c1cccs1)c1cc(-c2ccc(Cl)s2)[nH]n1,?,50µM*,20%,?,?,-5%
COc1ccc2cc(C(=O)N3CCN(c4ccc(F)cc4)CC3)[nH]c2c1,·,50µM*,2%,3%,-9%,21%
Fc1cccc(COc2ccccc2CNc2ccccc2)c1,-1%,64%[59 µM],-4%,21%,35%,-50%
O=C(Nc1ccc2c(c1)OCCO2)C1CC(O)CN1C(=O)Nc1ccccc1 (stereo not drawn),10%,13%,6%,?,6%,-5%
CCCn1c(N)c(C(=O)CSc2nc(C)nc3sc(C)c(C)c23)c(=O)[nH]c1=O,1%[0.505 µM],22µM*,·,-16%,-11%,30%
Cc1ccc(S(=O)(=O)/N=C2\C=C(NS(=O)(=O)c3ccccc3)C(=O)c3ccccc32)c(C)c1,·,·,·,22µM*,·,22µM*
O=C(NC1CCS(=O)(=O)C1)c1ccccc1Cl (stereo not drawn),2%,·,·,-1%,·,44%
O=C(CCN1CCN(c2ccccc2F)CC1)Nc1ccccc1F,4%,20%,9%,-1%,2%,14%
O=C(COc1ccc(OCc2ccccc2)cc1)NN=C1CCCC1,-9%,25%,6%,9%,-26%,-10%
SMILES,TDP1 block,G9a block,Sfp PPTase inh,JMJD2A Tudor inh,BAZ2B block,HP1b chromo inh
CCOC(=O)c1sc2ncnc(N3CCN(C)CC3)c2c1C,0%,?,0%,-21%,-15%,8%
O=C(NCCN1CCOCC1)Nc1ccc(F)cc1,-13%,-26%,24%,-3%,-15%,14%
Cc1ccc(C2=NS(=O)(=O)N(C)C(C(=O)N3CCOCC3)=C2)cc1,·,-3%,-3%,-7%,11%,17%
COc1cc(C(=O)OCC(=O)NCc2ccco2)cc(OC)c1OC,-1%,-26%,-3%,?,?,-5%
COc1ccc(C(=O)c2c3ccc([N+](=O)[O-])cc3[n+]([O-])n2CCCC(N)=O)cc1,3%,16%[2.33 µM],·,-26%,1%,11%
COc1ccccc1N1CCN(c2ccc([N+](=O)[O-])cc2Cl)CC1,-1%,3.2µM*,-5%,?,?,?
O=C1CSC(=S)N1/N=C/c1cccc(C(F)(F)F)c1,6%,?,7%,?,-14%,-9%
CCc1ccc2[nH]c(C(=O)Nc3ccc(F)cc3Br)cc2c1,·,45µM*,56µM*,-27%,-18%,9%
O=C(O)c1ccc(N=NNc2cccc([N+](=O)[O-])c2)cc1,8%,45µM*,6%,-16%,-30%,-4%
Cc1cc(O)c(/C=N/Nc2ccccc2Cl)c(=O)o1,10%,1.4µM*,-11%,56µM*,-4%,17%
CCCCN(C)C(=O)Cc1c(OC)ccc2cc(Br)ccc12,0%,32µM*,1%,25µM*,-3%,?
COc1ccc(/C=C/c2nc(S(=O)(=O)c3ccccc3)c(NCCCN(C)C)o2)cc1OC,5%,79µM*,2%,-8%,-6%,63%
Oc1ccc(-c2cn3ccccc3n2)cc1,0%,?,5%,-17%,-17%,48%
O=C(/C=C/c1ccc(Cl)cc1)Nc1nccs1,-2%,-2%,8%,-20%,-8%,28%
Cc1ccc(C)c(-n2nnc(C(=O)Nc3ccc(Br)cc3)c2C)c1,3%,?,·,-15%,0%,15%
CC(C)(CO)CN1CCC(n2nccc2NC(=O)C2CCCC2)CC1,1%,20%,3%,-12%,-12%,4%
Cc1c(Br)cc(C(=O)NCc2ccco2)c(C)c1C,2%,?,?,-35%,56µM*,8%
COc1ccc(C(=O)NNC(=S)Nc2ccccc2)cc1,9%,45µM*,22%,-4%,-3%,15%
Cn1c(=O)[nH]c2nnc(-c3ccc(Cl)c(Cl)c3)nc2c1=O,-2%,?,?,?,89µM*,3%
CCSc1ccc2nnc(-c3cccc(F)c3)n2n1,3%,4µM*,?,79µM*,11%,-37%
NC(Cc1cnc[nH]1)C(=O)Nc1ccc2ccccc2c1 (stereo not drawn),11%[56.1 µM],·,11%,·,·,·
